Assay results as given in PubChem BioAssay AID1159580 (chemical genetic matrix, 2015).
Where “and” joins values, the source holds several entries; their conditions need not be identical. Equal entries are not always repeated. Out of some 5,500 compounds screened, about 2,000 (36%) were called active. Not shown: some 18% with an inconclusive outcome. No stated cut-off is given here; in the data, active means normalized growth mostly below about 0.91 (no sharp cut-off); inconclusive means no clear call, values can overlap the other calls; inactive means mostly above about 0.92. The list shows a part of the results.

Assay: chemical genetic growth profiling, strain panel (AID 1159580);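 further: tested at 20 µM; growth read once vehicle control cultures reached saturation at 30 °C; 1 = growth at the plate median or of vehicle wells; lower values mean less growth of the strain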
Details: S. cerevisiae deletion strains, growth OD

Measured: normalized growth

COc1cc2c(cc1OC)[C@@H]1C(=O)c3ccc4oc(C(C)C)cc4c3O[C@@H]1CO2
inactive: locus YAL021C, strain ccr4, active compounds read low 0.983 | locus YAL026C, strain drs2, active compounds read low 0.995 | locus YAL030W, strain snc1, active compounds read low 1 | locus YBL061C, strain skt5, active compounds read low 0.995 | locus YBR009C, strain hhf1, active compounds read low 0.992 | locus YBR021W, strain FUR4, active compounds read low 1.01 | locus YBR023C, strain chs3, active compounds read low 0.996 | locus YBR171W, strain sec66, active compounds read low 0.999 | locus YBR229C, strain ROT2, active compounds read low 1.01 | locus YBR231C, strain swc5, active compounds read low 0.992 | locus YBR279W, strain paf1, active compounds read low 0.996 | locus YCL011C, strain gbp2, active compounds read low 0.97 | locus YCL016C, strain dcc1, active compounds read low 0.993 | locus YCL029C, strain bik1, active compounds read low 1.07 | locus YCL061C, strain MRC1, active compounds read low 0.981 | locus YCL069W, strain vba3, active compounds read low 1 | locus YCR088W, strain abp1, active compounds read low 0.993 | locus YDL005C, strain med2, active compounds read low 0.981 | locus YDL035C, strain GPR1, active compounds read low 1.02 | locus YDL040C, strain nat1, active compounds read low 0.989 | locus YDL074C, strain BRE1, active compounds read low 1.04 | locus YDL101C, strain DUN1, active compounds read low 1.01 | locus YDL185W, strain tfp1, active compounds read low 1.01 | locus YDL192W, strain arf1, active compounds read low 1.04 | locus YDR001C, strain nth1, active compounds read low 0.979 | locus YDR069C, strain doa4, active compounds read low 1.08 | locus YDR101C, strain arx1, active compounds read low 1.02 | locus YDR137W, strain rgp1, active compounds read low 0.992 | locus YDR150W, strain NUM1, active compounds read low 1.02 | locus YDR159W, strain sac3, active compounds read low 0.985 | locus YDR162C, strain NBP2, active compounds read low 1.04 | locus YDR195W, strain ref2 0.982 | locus YDR297W, strain sur2, active compounds read low 1.02 | locus YDR318W, strain mcm21, active compounds read low 1.04 | locus YDR334W, strain swr1, active compounds read low 0.977 | locus YDR335W, strain msn5, active compounds read low 0.986 | locus YDR388W, active compounds read low 1.02 | locus YDR392W, strain spt3, active compounds read low 0.996 | locus YDR502C, strain sam2, active compounds read low 1.03 | locus YEL003W, strain gim4, active compounds read low 1.01 | locus YEL037C, strain rad23, active compounds read low 0.995 | locus YEL061C, strain CIN8 (second series), active compounds read low 0.984 | locus YER015W, strain faa2, active compounds read low 0.99 | locus YER016W, strain bim1, active compounds read low 0.971 | locus YER110C, active compounds read low 1 | locus YER111C, strain swi4, active compounds read low 0.977 | locus YER155C, strain BEM2 (second series), active compounds read low 0.973 | locus YER155C, strain BEM2, active compounds read low 1.02 | locus YER167W, strain BCK2, active compounds read low 1.02 | locus YFR010W, strain ubp6, active compounds read low 0.998 | locus YGL078C, strain dbp3, active compounds read low 1.03 | locus YGL086W, strain mad1, active compounds read low 1.02 | locus YGL167C, strain pmr1, active compounds read low 0.982 | locus YGL173C, strain kem1, active compounds read low 0.975 | locus YGL227W, strain vid30, active compounds read low 0.982 | locus YGL240W, strain doc1, active compounds read low 0.991 | locus YGL248W, strain PDE1, active compounds read low 1.01 | locus YGL253W, strain hxk2, active compounds read low 0.991 | locus YGR078C, strain PAC10, active compounds read low 1.02 | locus YGR135W, strain pre9, active compounds read low 1.08 | locus YGR252W, strain gcn5, active compounds read low 1.01 | locus YHR013C, strain ard1, active compounds read low 0.973 | locus YHR027C, strain rpn1, active compounds read low 1 | locus YHR030C, strain SLT2, active compounds read low 0.999 | locus YHR079C, strain IRE1 (second series), active compounds read low 1 | locus YHR079C, strain IRE1, active compounds read low 0.985 | locus YHR094C, strain hxt1, active compounds read low 1.02 | locus YHR129C, strain ARP1, active compounds read low 1.02 | locus YHR142W, strain chs7, active compounds read low 1.01 | locus YHR200W, strain rpn10, active compounds read low 1.03 | locus YIL066C, strain RNR3, active compounds read low 1.02 | locus YIL073C, strain SPO22, active compounds read low 1.06 | locus YIL125W, strain kgd1, active compounds read low 1 | locus YIR030C, strain dcg1, active compounds read low 1.05 | locus YJL092W, strain hpr5, active compounds read low 0.968 | locus YJL095W, strain BCK1 (second series), active compounds read low 1.01 | locus YJL095W, strain BCK1, active compounds read low 1.04 and 0.981 | locus YJL115W, strain asf1, active compounds read low 0.957 | locus YJL129C, strain trk1, active compounds read low 0.974 | locus YJL134W, strain LCB3, active compounds read low 1.01 | locus YJL154C, strain vps35, active compounds read low 0.984 | locus YJL164C, strain tpk1, active compounds read low 1.03 | locus YJL166W, strain qcr8, active compounds read low 0.975 | locus YJL168C, strain set2, active compounds read low 1.01 | locus YJL187C, strain SWE1 (second series), active compounds read low 1.02 | locus YJR043C, strain POL32, active compounds read low 1.02 | locus YJR066W, strain TOR1, active compounds read low 0.907 | locus YKL009W, strain mrt4, active compounds read low 0.918 | locus YKL068W, active compounds read low 0.996 | locus YKL085W, strain MDH1 (second series), active compounds read low 0.989 | locus YKL085W, strain MDH1, active compounds read low 0.989 | locus YKL160W, strain elf1, active compounds read low 0.99 | locus YKL190W, strain CNB1, active compounds read low 1.02 | locus YKR001C, strain vps1, active compounds read low 1.02 | locus YKR026C, strain gcn3, active compounds read low 1 | locus YKR091W, strain srl3, active compounds read low 0.984 | locus YLL001W, strain dnm1, active compounds read low 0.972 | locus YLL026W, active compounds read low 0.976 | locus YLL041C, strain sdh2, active compounds read low 1.02 | locus YLR027C, strain aat2, active compounds read low 0.999 | locus YLR039C, strain RIC1, active compounds read low 1.1 | locus YLR058C, strain SHM2, active compounds read low 1.01 | locus YLR102C, strain apc9, active compounds read low 1.02 | locus YLR113W, strain HOG1, active compounds read low 1.05 | locus YLR221C, strain rsa3, active compounds read low 0.959 | locus YLR258W, strain gsy2, active compounds read low 0.992 | locus YLR262C, strain YPT6 (second series), active compounds read low 1.02 | locus YLR262C, strain YPT6, active compounds read low 1.06 | locus YLR268W, strain sec22, active compounds read low 1.02 | locus YLR320W, strain mms22, active compounds read low 0.986 | locus YLR330W, strain CHS5, active compounds read low 1.02 | locus YLR342W, strain FKS1 (second series), active compounds read low 1.03 | locus YLR342W, strain FKS1, active compounds read low 0.982 | locus YLR357W, strain rsc2, active compounds read low 0.986 | locus YLR370C, strain arc18, active compounds read low 0.981 | locus YLR371W, strain rom2, active compounds read low 1.06 | locus YLR384C, strain iki3, active compounds read low 0.993 | locus YLR418C, strain cdc73, active compounds read low 1.01 | locus YML016C, strain PPZ1, active compounds read low 1.02 | locus YML032C, strain rad52, active compounds read low 1.01 | locus YML120C, strain ndi1, active compounds read low 0.99 | locus YML124C, strain tub3, active compounds read low 1.03 | locus YMR058W, strain fet3, active compounds read low 0.968 | locus YMR078C, strain ctf18, active compounds read low 1.02 | locus YMR125W, strain sto1, active compounds read low 0.976 | locus YMR129W, active compounds read low 0.985 | locus YMR205C, strain PFK2, active compounds read low 0.987 | locus YMR223W, strain ubp8, active compounds read low 1.01 | locus YMR231W, strain pep5, active compounds read low 0.985 | locus YMR307W, strain GAS1, active compounds read low 0.974 | locus YNL067W, strain RPL9B, active compounds read low 1.02 | locus YNL071W, strain lat1, active compounds read low 1.05 | locus YNL183C, strain NPR1, active compounds read low 0.956 | locus YNL209W, strain ssb2, active compounds read low 0.993 | locus YNL233W, strain BNI4, active compounds read low 1.05 | locus YNL248C, strain rpa49, active compounds read low 0.976 | locus YNL250W, strain rad50, active compounds read low 1.02 | locus YNL271C, strain bni1, active compounds read low 1.02 | locus YNL298W, strain CLA4, active compounds read low 1.03 | locus YNL307C, strain MCK1, active compounds read low 1.03 | locus YNL322C, strain KRE1 (second series), active compounds read low 1 | locus YNL322C, strain KRE1, active compounds read low 1.01 | locus YNR049C, strain mso1, active compounds read low 0.982 | locus YNR052C, strain pop2, active compounds read low 1.01 | locus YOL006C, strain TOP1, active compounds read low 1.11 | locus YOL012C, strain htz1 0.869 | locus YOL147C, strain pex11, active compounds read low 1.04 | locus YOR001W, strain rrp6, active compounds read low 0.979 | locus YOR061W, strain CKA2, active compounds read low 1.02 | locus YOR069W, strain VPS5, active compounds read low 1.01 | locus YOR070C, strain gyp1, active compounds read low 0.987 | locus YOR080W, strain dia2, active compounds read low 0.965 | locus YOR083W, strain WHI5, active compounds read low 0.987 | locus YOR106W, strain vam3, active compounds read low 0.991 | locus YOR136W, strain idh2, active compounds read low 1 | locus YOR144C, strain elg1, active compounds read low 1.02 | locus YOR184W, strain ser1, active compounds read low 1.05 | locus YOR231W, strain MKK1, active compounds read low 0.975 | locus YOR265W, strain rbl2, active compounds read low 1 | locus YOR270C, strain vph1, active compounds read low 1.07 | locus YOR290C, strain snf2, active compounds read low 0.978 | locus YOR316C, strain cot1, active compounds read low 1 | locus YPL051W, strain arl3, active compounds read low 0.985 | locus YPL078C, strain atp4, active compounds read low 0.989 | locus YPL106C, strain sse1, active compounds read low 1.03 | locus YPL240C, strain hsp82, active compounds read low 1 | locus YPL256C, strain CLN2, active compounds read low 0.988 | locus YPR119W, strain clb2, active compounds read low 1.01 | locus YPR141C, strain kar3, active compounds read low 1.06 | locus YPR163C, strain tif3, active compounds read low 1.02 | locus YPR167C, strain met16, active compounds read low 1.05 | strain wtn01, active compounds read low 1.04
